4 molecules from PubChem BioAssay (EPA / NIEHS) can be followed below.

A short description of assay [1]: ATG_CMV_CIS: Attagene CIS-FACTORIAL HepG2 Assay for human CMV (Internal Marker) (AID 2282928).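 Also: endpoint acts as a background internal control marker rather than a target.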 The note with it: HepG2 CMV promoter reporter, transcription factor profiling; actives raise or lower the signal. An outline of the steps: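 24 h chemical treatment, HepG2 with transient multi-reporter transfection; RNA → oligo(dT) RT → PCR → 6-FAM extension → HpaI digest → CE fluorescence. Bidirectional fit, DMSO negative control.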

A short description of assay [2]: ATG_ISRE_CIS: Attagene CIS-FACTORIAL HepG2 Assay for human Interferon Regulatory Factor 1 (IRF1) binding to an Interferon-Stimulated Response Element (ISRE) (AID 2282948). The note with it: HepG2 ISRE cis-reporter (Attagene), mRNA transcription readout; actives raise or lower the signal. An outline of the steps: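 Multiplexed mRNA reporter readout in human liver HepG2 cells: cis-element-driven reporters transfected, compound added for 24 h, transcripts amplified, fluorescently labelled and sized by capillary electrophoresis; curve fitting bidirectional against DMSO.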

A short description of assay [3]: ATG_M_32_CIS: Attagene CIS-FACTORIAL HepG2 Assay for M32 Transcription Factor (Internal Marker) (AID 2282949).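 Also: background control marker of the multiplexed CIS panel rather than a real target.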 The following applies: HepG2 Attagene cis-factorial M32 reporter, mRNA; actives raise or lower the signal. An outline of the steps: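 HepG2 human liver cells transiently transfected with cis-promoter-driven multiple reporter transcription units, dosed 24 h. Reporter mRNA quantified by RT-PCR, FAM-labelled primer extension, HpaI digest and capillary electrophoresis; bidirectional fit versus DMSO baseline.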

For assay [4], the target named is Hepatocyte nuclear factor 6 (Homo sapiens) (UniProt Q9UBC0). Kind of assay: ATG_HNF6_CIS: Attagene CIS-FACTORIAL HepG2 Assay for human Hepatocyte Nuclear Factor 6 (HNF6) (AID 2282952). The following applies: HepG2 Attagene cis-factorial HNF6 reporter transcription; actives raise or lower the signal. An outline of the steps: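 Activity values derive from bidirectional fitting against DMSO of reporter mRNA levels, measured by capillary electrophoresis of labelled RT-PCR products from HepG2 cells exposed 24 h.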
Chain of Hepatocyte nuclear factor 6 (Homo sapiens) (Q9UBC0 whole entry, looked up): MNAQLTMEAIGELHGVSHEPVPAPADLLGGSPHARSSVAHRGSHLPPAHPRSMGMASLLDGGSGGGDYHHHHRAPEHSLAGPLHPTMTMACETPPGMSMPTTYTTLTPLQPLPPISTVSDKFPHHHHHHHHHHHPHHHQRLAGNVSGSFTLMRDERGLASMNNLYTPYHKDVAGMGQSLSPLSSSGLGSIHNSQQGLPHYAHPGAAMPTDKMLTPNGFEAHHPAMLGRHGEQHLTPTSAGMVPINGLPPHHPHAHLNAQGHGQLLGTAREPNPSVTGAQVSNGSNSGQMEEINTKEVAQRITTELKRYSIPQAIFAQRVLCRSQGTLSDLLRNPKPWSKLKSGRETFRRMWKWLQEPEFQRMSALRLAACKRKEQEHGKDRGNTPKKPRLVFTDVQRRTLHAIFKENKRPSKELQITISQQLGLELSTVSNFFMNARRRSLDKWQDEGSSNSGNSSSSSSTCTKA

Assay [5] concerns the target Heat shock factor protein 1 (Homo sapiens) (UniProt Q00613). Kind of assay: ATG_HSE_CIS: Attagene CIS-FACTORIAL HepG2 Assay for human Heat Shock Transcription Factor 1 (HSE) (AID 2282953). The following applies: HepG2 HSE cis-reporter, Attagene RNA transcription; actives raise or lower the signal. Put shortly: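 After a 24 h incubation with test chemical, transfected HepG2 cells were harvested for RNA; reporter transcripts were measured by RT-PCR and capillary electrophoresis. Values reflect gain or loss of signal relative to DMSO.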

Assay [6] can be described thus: ATG_RORE_CIS: Attagene CIS-FACTORIAL HepG2 Assay for human RAR-related Orphan Receptor Element (RORE) (AID 2282959). The note with it: HepG2 Attagene cis-factorial RORE reporter, mRNA; actives raise or lower the signal. Put shortly: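 Cells were HepG2 carrying transfected cis-regulated reporter constructs, dosed for 24 hours. Total RNA was reverse-transcribed and reporter cDNA amplified, fluorescently labeled and sized by capillary electrophoresis. Activity was fitted bidirectionally relative to DMSO.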

For assay [7], the target named is Signal transducer and activator of transcription 3 (Homo sapiens) (UniProt P40763). The assay is described as follows: ATG_STAT3_CIS: Attagene CIS-FACTORIAL HepG2 Assay for human Signal Transducer and Activator of Transcription 3 (STAT3) (AID 2282963). The following applies: HepG2, Attagene cis-factorial STAT3 reporter transcription; actives raise or lower the signal. Put shortly:
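HepG2, MRTU-transfected, 24 h dosing. RNA → RT → PCR → FAM label → HpaI → CE. Bidirectional fit vs DMSO.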

Assay [8] can be described thus: ATG_TA_CIS: Attagene CIS-FACTORIAL HepG2 Assay for human TA Basal Promoter (AID 2282964). The following applies: HepG2 Attagene CIS-factorial TA basal promoter reporter; actives raise or lower the signal. An outline of the steps:
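Multiplexed mRNA reporter assay, HepG2, 24 h. Reporter cDNA amplified, 6-FAM primer-extended, HpaI-cut, CE-sized; DMSO = negative control and baseline.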

Assay [9] in a line: ATG_TCF_b_cat_CIS: Attagene CIS-FACTORIAL HepG2 Assay for human T-Cell-Factor with beta-catenin (TCF/b-cat) (AID 2282965). The note with it: HepG2 TCF/beta-catenin cis-reporter transcription, actives raise or lower the signal. An outline of the steps: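 In this cis-format system, transfected HepG2 cells report endogenous transcription factor activity. Readout after 24 h exposure is reporter transcript abundance from RT-PCR and capillary electrophoresis, analysed for gain or loss of signal versus DMSO.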

A short description of assay [10]: ATG_TAL_CIS: Attagene CIS-FACTORIAL HepG2 Assay for human TAL Basal Promoter (AID 2282966).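 Also: background control endpoint measuring basal TAL promoter reporter mRNA not a specific factor.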 The note with it: HepG2 Attagene cis-factorial TAL promoter reporter; actives raise or lower the signal. An outline of the steps: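 Transiently transfected HepG2 (cis-regulated reporter units), 24 h treatment, mRNA read by fluorescent CE after RT-PCR; bidirectional fit, DMSO baseline.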

A short description of assay [11]: ATG_TGFb_CIS: Attagene CIS-FACTORIAL HepG2 Assay for human Transforming Growth Factor (TGF) (AID 2282967). The note with it: HepG2 Attagene CIS TGFb reporter, mRNA transcription; actives raise or lower the signal. An outline of the steps: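 Transcript-level reporter readout: HepG2 transfectants, 24 h exposure, RNA to cDNA, reporter-specific PCR, fluorescent primer extension, capillary sizing against ROX standards. Gain- or loss-of-signal relative to DMSO.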

Assay [12] deals with X-box-binding protein 1 (Homo sapiens) (UniProt P17861). Kind of assay: ATG_Xbp1_CIS: Attagene CIS-FACTORIAL HepG2 Assay for human X-box Binding Protein 1 (XBP1) (AID 2282972). The following applies: HepG2 XBP1 cis-element reporter, Attagene multiplex; actives raise or lower the signal. Put shortly:
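Multiplexed cis-reporter readout in transfected HepG2 liver cells. Exposure lasted 24 hours. Activity in either direction was fitted against DMSO as negative control and baseline.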

The target of assay [13] is Transcriptional activator Myb (Homo sapiens) (UniProt P10242). The assay is described as follows: ATG_Myb_CIS: Attagene CIS-FACTORIAL HepG2 Assay for human Myeloblastosis (Myb) Proto-Oncogene Transcription Factor (AID 2282986). The note with it: HepG2 Attagene CIS-FACTORIAL Myb reporter transcription; actives raise or lower the signal. Put shortly:
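Steps: transfect HepG2 with cis-regulated reporter units; dose with chemical for 24 h; isolate RNA, reverse-transcribe, PCR-amplify and FAM-label reporter sequences; digest with HpaI; resolve by capillary electrophoresis. Activity fitted in both directions relative to DMSO.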

In assay [14] the target is Nuclear respiratory factor 1 (Homo sapiens) (UniProt Q16656). The assay is described as follows: ATG_NRF1_CIS: Attagene CIS-FACTORIAL HepG2 Assay for human Nuclear Respiratory Factor 1 (NRF1) Orphan Gene (AID 2282987). The following applies: HepG2 NRF1 cis-element reporter, Attagene multiplex; actives raise or lower the signal. An outline of the steps:
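Fluorescence intensity of labelled reporter cDNA fragments, resolved by capillary electrophoresis, served as readout for NRF1 cis-element activity. Transiently transfected HepG2 cells were dosed for 24 hours; activity in either direction was fitted against DMSO negative control.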

The target in assay [15] is Myc proto-oncogene protein (Homo sapiens) (UniProt P01106). Kind of assay: ATG_Myc_CIS: Attagene CIS-FACTORIAL HepG2 Assay for human Myelocytomatosis (Myc) Proto-Oncogene Transcription Factor (AID 2282990). The note with it: HepG2, Attagene cis-reporter transcription factor activity; actives raise or lower the signal. Put shortly: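 DMSO-normalised, bidirectionally fitted reporter mRNA signal. HepG2 cells transfected with cis reporter constructs, treated 24 h; transcripts detected by RT-PCR, 6-FAM primer extension and CE.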
Chain of Myc proto-oncogene protein (Homo sapiens) (P01106 whole entry, looked up): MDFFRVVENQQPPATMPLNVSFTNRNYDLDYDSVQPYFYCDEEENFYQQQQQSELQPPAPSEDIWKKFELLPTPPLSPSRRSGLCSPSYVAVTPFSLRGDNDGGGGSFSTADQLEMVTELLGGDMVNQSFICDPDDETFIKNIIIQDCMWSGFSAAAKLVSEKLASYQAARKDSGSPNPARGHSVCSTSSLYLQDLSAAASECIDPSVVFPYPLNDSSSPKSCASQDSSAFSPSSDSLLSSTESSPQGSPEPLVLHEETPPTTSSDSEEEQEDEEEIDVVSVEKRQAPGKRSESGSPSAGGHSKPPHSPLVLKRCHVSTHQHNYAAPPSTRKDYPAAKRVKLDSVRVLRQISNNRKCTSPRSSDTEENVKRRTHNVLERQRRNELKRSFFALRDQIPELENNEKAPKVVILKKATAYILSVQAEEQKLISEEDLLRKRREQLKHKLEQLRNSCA

A short description of assay [16]: ATG_NRF2_ARE_CIS: Attagene CIS-FACTORIAL HepG2 Assay for human Nuclear Factor Erythroid 2 Related Factor 2 (NFR2) response to Antioxidant Response Elements (ARE) (AID 2282992). The note with it: HepG2 Attagene ARE/NRF2 reporter, transcription factor activity; actives raise or lower the signal. Put shortly:
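Endogenous transcription factor activity in human liver HepG2 cells is tracked via a cis-element-driven reporter within a multiplexed set. mRNA induction is read by RT-PCR and capillary electrophoresis after 24 h, with DMSO as baseline.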

Assay [17] can be described thus: ATG_Oct_MLP_CIS: Attagene CIS-FACTORIAL HepG2 Assay for human Octamer-Binding Transcription Factor (Oct) (AID 2282993). The following applies: HepG2 Attagene cis-factorial Oct reporter, mRNA; actives raise or lower the signal. Put shortly:
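Cells of the HepG2 line express promoter-controlled reporter sequences whose mRNA levels, after 24 h treatment, are measured by RT-PCR and capillary electrophoresis. Increases and decreases are scored relative to DMSO.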

Assay [18] has as its target Cellular tumor antigen p53 (Homo sapiens) (UniProt P04637). The assay is described as follows: ATG_p53_CIS: Attagene CIS-FACTORIAL HepG2 Assay for human p53 Transcription Factor (AID 2282994). The following applies: HepG2 p53 cis-element reporter, Attagene mRNA; actives raise or lower the signal. An outline of the steps:
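Steps: transfect HepG2 with multiplexed cis reporter constructs; dose chemicals 24 h; extract RNA, reverse-transcribe, PCR-amplify reporter sequences; FAM-label, HpaI-digest, resolve fragments by CE. Activity fitted both directions relative to DMSO.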

Assay [19] is described as follows: ATG_VDRE_CIS: Attagene CIS-FACTORIAL HepG2 Assay for human Vitamin D Receptor Element (VDRE) (AID 2282968). The note with it: HepG2 VDRE cis-reporter transcription, actives raise or lower the signal. An outline of the steps:
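Steps: transfect HepG2 with multiple reporter transcription units; dose chemicals 24 h; isolate RNA; RT-PCR; label with 6-FAM primer extension; HpaI digest; capillary electrophoresis. Curves fitted both directions against DMSO.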

The nature of assay [20]: ATG_NF_kB_CIS: Attagene CIS-FACTORIAL HepG2 Assay for human Nuclear Factor Kappa B (NF-kB) (AID 2282991). The note with it: HepG2 Attagene cis-factorial NF-kB reporter mRNA; actives raise or lower the signal. An outline of the steps:
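Endogenous transcription factor activity in HepG2 was captured via cis-regulated reporter constructs; after 24 h dosing, reporter mRNA was reverse-transcribed, amplified, fluorescently labelled and sized by capillary electrophoresis, with activity fitted bidirectionally relative to DMSO.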

Molecules are shown by their SMILES. Activity calls are given as the source filed them. The calls were made as follows: active = hit-call score of the fitted dose curve at least 0.9, where 1 is the maximum; inactive = score below 0.9.

The term AC50 denotes the concentration at which the activity in the assay is half-maximal.

Chain of Nuclear respiratory factor 1 (Homo sapiens) (Q16656 whole entry, looked up, the tested form may be a part): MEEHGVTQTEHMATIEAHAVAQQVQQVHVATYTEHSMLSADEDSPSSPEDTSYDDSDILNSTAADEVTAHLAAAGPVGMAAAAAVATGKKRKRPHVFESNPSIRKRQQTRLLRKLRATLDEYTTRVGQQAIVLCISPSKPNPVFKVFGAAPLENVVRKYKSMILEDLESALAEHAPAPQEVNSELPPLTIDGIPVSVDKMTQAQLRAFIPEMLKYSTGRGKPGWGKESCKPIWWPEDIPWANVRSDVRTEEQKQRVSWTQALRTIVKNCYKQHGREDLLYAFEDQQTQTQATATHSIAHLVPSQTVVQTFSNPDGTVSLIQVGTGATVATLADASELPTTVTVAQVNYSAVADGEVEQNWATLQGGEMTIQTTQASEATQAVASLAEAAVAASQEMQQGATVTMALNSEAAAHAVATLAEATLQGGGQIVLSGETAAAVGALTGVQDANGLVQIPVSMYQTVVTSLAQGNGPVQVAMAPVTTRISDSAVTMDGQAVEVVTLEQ
Chain of X-box-binding protein 1 (Homo sapiens) (P17861 whole entry, looked up): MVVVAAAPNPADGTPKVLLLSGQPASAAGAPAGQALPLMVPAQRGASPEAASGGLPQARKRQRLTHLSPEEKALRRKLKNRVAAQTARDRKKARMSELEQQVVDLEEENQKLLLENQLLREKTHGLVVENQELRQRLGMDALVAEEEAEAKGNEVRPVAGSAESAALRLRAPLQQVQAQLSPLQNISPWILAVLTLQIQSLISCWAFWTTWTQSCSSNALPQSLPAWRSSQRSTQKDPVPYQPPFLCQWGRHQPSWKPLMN
Chain of Transcriptional activator Myb (Homo sapiens) (P10242 whole entry, looked up): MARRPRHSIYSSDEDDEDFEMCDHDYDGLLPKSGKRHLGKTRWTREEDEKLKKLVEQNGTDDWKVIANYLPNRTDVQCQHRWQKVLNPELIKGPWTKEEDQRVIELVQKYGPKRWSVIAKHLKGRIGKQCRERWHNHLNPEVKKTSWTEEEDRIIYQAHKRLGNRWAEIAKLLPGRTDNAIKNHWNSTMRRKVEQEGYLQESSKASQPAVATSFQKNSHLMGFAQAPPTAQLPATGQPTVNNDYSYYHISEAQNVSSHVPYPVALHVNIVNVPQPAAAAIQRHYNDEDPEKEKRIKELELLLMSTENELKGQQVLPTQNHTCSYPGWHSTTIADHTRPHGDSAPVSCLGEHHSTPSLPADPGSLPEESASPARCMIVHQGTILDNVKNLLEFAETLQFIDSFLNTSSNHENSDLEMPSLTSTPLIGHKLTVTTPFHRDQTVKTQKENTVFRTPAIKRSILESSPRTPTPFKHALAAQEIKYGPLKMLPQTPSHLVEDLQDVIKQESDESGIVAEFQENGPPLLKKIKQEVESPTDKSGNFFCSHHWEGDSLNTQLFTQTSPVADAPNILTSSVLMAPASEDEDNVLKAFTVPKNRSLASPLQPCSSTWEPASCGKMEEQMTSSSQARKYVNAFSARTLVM
Chain of Cellular tumor antigen p53 (Homo sapiens) (P04637 whole entry, looked up, the tested form may be a part): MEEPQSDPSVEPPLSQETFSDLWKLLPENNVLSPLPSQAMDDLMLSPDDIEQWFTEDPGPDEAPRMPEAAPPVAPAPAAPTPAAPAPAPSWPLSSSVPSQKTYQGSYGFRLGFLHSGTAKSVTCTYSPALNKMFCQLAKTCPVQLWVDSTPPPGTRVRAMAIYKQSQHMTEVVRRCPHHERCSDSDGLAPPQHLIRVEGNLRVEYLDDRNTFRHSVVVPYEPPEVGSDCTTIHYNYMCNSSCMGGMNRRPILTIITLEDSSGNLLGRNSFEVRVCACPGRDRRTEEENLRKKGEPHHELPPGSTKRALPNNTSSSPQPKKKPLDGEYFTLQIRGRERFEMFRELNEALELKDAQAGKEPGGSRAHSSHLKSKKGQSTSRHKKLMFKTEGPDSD
Chain of Heat shock factor protein 1 (Homo sapiens) (Q00613 whole entry, looked up): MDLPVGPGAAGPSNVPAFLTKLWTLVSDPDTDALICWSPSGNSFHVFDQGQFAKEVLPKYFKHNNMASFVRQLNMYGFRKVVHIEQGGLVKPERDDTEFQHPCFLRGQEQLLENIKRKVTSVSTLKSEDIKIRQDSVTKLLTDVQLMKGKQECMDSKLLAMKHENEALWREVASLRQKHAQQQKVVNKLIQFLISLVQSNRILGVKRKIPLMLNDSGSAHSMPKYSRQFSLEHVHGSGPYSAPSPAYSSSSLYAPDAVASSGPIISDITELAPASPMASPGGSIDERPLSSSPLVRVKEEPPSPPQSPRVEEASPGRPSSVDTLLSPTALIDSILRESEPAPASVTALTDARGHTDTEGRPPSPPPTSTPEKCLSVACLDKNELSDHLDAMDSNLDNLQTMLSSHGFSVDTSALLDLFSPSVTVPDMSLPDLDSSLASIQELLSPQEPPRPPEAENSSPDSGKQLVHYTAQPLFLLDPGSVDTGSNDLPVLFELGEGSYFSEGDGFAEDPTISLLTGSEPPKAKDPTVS
Chain of Signal transducer and activator of transcription 3 (Homo sapiens) (P40763 whole entry, looked up): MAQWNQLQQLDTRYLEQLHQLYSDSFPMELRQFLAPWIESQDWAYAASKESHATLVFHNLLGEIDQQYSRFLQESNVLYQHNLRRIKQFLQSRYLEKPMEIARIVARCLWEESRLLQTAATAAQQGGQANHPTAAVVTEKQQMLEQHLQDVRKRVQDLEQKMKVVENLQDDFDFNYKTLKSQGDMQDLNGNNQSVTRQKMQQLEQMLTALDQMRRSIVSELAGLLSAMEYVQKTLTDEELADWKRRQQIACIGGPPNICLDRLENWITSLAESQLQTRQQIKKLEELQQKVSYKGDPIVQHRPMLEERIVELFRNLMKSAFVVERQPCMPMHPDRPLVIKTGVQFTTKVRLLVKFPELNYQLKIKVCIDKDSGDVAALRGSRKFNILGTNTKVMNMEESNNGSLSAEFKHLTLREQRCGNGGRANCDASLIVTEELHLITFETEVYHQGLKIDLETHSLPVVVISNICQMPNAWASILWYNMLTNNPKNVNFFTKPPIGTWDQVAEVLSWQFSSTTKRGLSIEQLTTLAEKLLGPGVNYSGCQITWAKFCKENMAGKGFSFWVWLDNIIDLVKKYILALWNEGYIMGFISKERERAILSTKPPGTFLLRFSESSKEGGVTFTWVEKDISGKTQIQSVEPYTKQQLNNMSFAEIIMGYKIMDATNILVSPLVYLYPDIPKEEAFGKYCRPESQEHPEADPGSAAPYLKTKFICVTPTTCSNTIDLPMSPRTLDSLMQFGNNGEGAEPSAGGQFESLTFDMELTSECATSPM

Regarding `C=C(Cl)Cl`, the outcome in assay [1], in [2], in assay [3], in [4], in assay [5] and in assay [6] was inactive. In addition, the molecule was called inactive in [7], in assay [8], in [9], in assay [10], in [11] and in [12]. The outcome in assay [13], in assay [14], in assay [15], in assay [16], in assay [17] and in assay [18] was inactive.

For the molecule `O=C(O)CCCc1ccc(N(CCCl)CCCl)cc1`, the outcome in assay [1], in assay [2], in [3], in assay [4], in [5] and in [8] was inactive. Further, the call in [10], in assay [11], in assay [19], in assay [12], in assay [13] and in assay [14] was inactive. Besides, the result in assay [15], in assay [20], in assay [16] and in assay [17] was inactive. Further, the AC50 in assay [9] was 143 µM (active); in assay [18], 54.7 µM (active).

`C=CC(=O)OC`: the result in [1], in [4], in assay [5], in assay [6], in [7] and in [8] was inactive. In addition, the molecule was classed as inactive in [9], in [10], in assay [11], in assay [19], in assay [12] and in assay [13]. The call in assay [14], in assay [15], in assay [20], in assay [16], in assay [17] and in assay [18] was inactive.

For the molecule `Cc1ccc(OP(=O)(Oc2ccc(C)cc2)Oc2ccc(C)cc2)cc1` (tested in a mixture with another compound), the outcome in assay [1], in assay [4], in [7], in assay [8], in assay [9] and in assay [10] was inactive. The call in assay [11], in [12], in assay [13], in assay [14], in assay [15] and in assay [16] was inactive. Besides, the molecule was classed as inactive in [17] and in [18]. In addition, the AC50 in assay [19] is 2.35 µM (active).
